According to PubChem BioAssay (Tox21):
Results filed as inconclusive are left out. Active and inactive are the calls of the source. Unless noted, calls come from the whole dose curve.

Columns and labels:
[1] = Nuclear factor erythroid 2-related factor 2/antioxidant responsive element (Nrf2/ARE) small molecule agonists: qHTS cell viability counter screen in human keratinocytes (AID 1919968; active = well fitted cell-killing curve with a large enough effect in the repeat runs; note: nearly all actives have a fitted effect of over 55% in size; note: potency is the fitted concentration of half-maximal effect)
Procedure, shortened: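 Stably transfected HaCaT (KeratinoSens), 1,500/well. Test agents in DMSO were applied for 23 h, 37 C/5% CO2. CellTiter-Fluor was incubated 1 h before the fluorescence read.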

[2] = Nuclear factor erythroid 2-related factor 2/antioxidant responsive element (Nrf2/ARE) small molecule agonists: luciferase reporter gene qHTS assay in human keratinocytes (AID 1919969); note: nearly all actives have a fitted effect of over 35% in size; note: potency is the fitted concentration of half-maximal effect
[3] = molecular target: Gonadotropin-releasing hormone receptor (Homo sapiens) (UniProt P30968); test: Human gonadotropin-releasing hormone receptor (GnRHR) small molecule agonists, calcium flux assay in GnRHR-HEK293 cells (AID 1920063); note: nearly all actives have a fitted effect of over 35% in size
Gonadotropin-releasing hormone receptor (Homo sapiens), sequence (P30968 whole entry, looked up): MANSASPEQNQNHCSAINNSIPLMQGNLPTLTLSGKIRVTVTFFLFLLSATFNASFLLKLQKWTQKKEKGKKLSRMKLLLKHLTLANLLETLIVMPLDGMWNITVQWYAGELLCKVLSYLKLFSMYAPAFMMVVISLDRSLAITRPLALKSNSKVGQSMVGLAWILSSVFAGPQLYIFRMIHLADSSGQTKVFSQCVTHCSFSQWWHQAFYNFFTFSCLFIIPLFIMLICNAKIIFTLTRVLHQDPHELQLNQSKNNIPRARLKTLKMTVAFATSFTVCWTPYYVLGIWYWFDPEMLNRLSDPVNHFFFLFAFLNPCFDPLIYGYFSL
Procedure, shortened: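 Stable human GnRHR HEK293 line. 18 h plating, then calcium dye for 1 h at 37 C. Agonist-mode compound addition from DMSO stocks; fluorescence monitored 3 min.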

[4] = p53 small molecule agonists, cell-based qHTS assay with human liver microsomes (AID 1963577);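 note: p53 response element beta-lactamase reporter cells with liver microsomes plus NADPH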
Procedure, shortened: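 In this qHTS, p53 response-element beta-lactamase cells receive test compound together with a microsome/NADPH activating system (0.5 mg/mL final each) and are incubated 16 h at 37 C before LiveBLAzer fluorescence detection.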

[5] = p53 small molecule agonists, cell-based qHTS assay with human liver microsomes: qHTS cell viability counter screen (AID 1963579); note: nearly all actives have a fitted effect of over 45% in size
Procedure, shortened: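 Metabolically activated exposure: compounds, human liver microsomes and NADPH (0.5 mg/mL final apiece) were added to p53RE-bla cells seeded 5 h earlier, left 16 h at 37 C, and then assessed for viability by CellTiter-Glo luminescence.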

[6] = p53 small molecule agonists, cell-based qHTS assay with rat liver microsomes: qHTS cell viability counter screen (AID 1963580); note: nearly all actives have a fitted effect of over 45% in size
Procedure, shortened: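 Cytotoxicity counter screen: intracellular ATP read by CellTiter-Glo luminescence in the p53 reporter wells. HCT-116 p53RE-bla cells were treated for 16 h at 37 C alongside rat liver microsomes and NADPH, each 0.5 mg/mL final.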

[7] = cAMP Responsive Elements (CRE) small molecule antagonists, cell-based qHTS assay (AID 1963591; active = well fitted inhibition curve with a large enough effect in the signal ratio in the repeat runs, not every such curve was filed as active; the % refers to the signal ratio)
Procedure, shortened: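 Reporter line CRE-bla HEK 293T in dialyzed-FBS DMEM; cells preincubated 18 h, treated 3 h with compound plus NKH477 (0.25 uM final); LiveBLAzer FRET, 2 h RT.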

[8] = molecular target: Beta-2 adrenergic receptor (Homo sapiens) (UniProt P07550); test: Adrenergic beta2 receptor (ADRB2) small molecule antagonists, cell-based qHTS assay (AID 1963592); note: series mostly up to about 92 µM; nearly all actives have a fitted effect of over 50% in size
Beta-2 adrenergic receptor (Homo sapiens), sequence (P07550 whole entry, looked up): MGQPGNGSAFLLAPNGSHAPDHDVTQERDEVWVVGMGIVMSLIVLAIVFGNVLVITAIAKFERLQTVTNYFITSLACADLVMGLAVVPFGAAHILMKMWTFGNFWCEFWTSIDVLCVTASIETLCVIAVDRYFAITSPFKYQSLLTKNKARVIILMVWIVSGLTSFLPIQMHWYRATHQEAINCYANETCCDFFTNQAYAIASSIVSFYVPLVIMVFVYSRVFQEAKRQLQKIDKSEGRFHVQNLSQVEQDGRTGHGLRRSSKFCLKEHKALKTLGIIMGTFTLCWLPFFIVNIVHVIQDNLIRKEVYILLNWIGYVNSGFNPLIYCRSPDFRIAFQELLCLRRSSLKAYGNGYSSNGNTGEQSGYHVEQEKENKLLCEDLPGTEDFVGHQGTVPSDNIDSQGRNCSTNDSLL
Procedure, shortened: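 Assay format: CHO-ADRB2 cells, 18-20hr seeding at 37C/5% CO2, then compound plus 1nM isoproterenol agonist mix for 0.5hr RT. Homogeneous time-resolved fluorescence cAMP detection after 1hr, expressed as 665/615 nm ratio.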

[9] = molecular target: D(2) dopamine receptor (Homo sapiens) (UniProt P14416); test: Dopamine D2 receptor (DRD2) small molecule agonists, cell-based qHTS assay (AID 1963594); note: nearly all actives have a fitted effect of over 35% in size; note: potency is the fitted concentration of half-maximal effect
D(2) dopamine receptor (Homo sapiens), sequence (P14416 whole entry, looked up): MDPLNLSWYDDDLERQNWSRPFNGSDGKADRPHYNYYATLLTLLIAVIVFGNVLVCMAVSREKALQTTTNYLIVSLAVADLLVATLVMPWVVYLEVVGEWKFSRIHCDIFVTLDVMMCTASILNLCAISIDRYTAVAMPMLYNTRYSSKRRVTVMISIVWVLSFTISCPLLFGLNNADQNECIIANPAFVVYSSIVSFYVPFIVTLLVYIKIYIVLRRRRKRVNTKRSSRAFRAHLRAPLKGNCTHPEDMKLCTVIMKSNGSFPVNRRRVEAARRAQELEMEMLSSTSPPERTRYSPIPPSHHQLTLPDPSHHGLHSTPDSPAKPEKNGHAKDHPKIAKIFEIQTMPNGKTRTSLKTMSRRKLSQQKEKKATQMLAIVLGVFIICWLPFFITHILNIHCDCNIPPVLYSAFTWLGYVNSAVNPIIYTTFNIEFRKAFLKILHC
Procedure, shortened: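 cAMP accumulation in DRD2-HEK293 cells measured by HTRF after 1 h detection; compounds added 10 min before NKH477 (200nM […]) forskolin-analogue stimulation, 30 min at room temperature, with Ro20-1724 present at 0.1 mM final.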

[10] = molecular target: D(2) dopamine receptor (Homo sapiens) (UniProt P14416); test: Dopamine D2 receptor (DRD2) small molecule antagonists, cell-based qHTS assay (AID 1963595; active = well fitted inhibition curve with a large enough effect in the signal ratio in the repeat runs, with a control signal flat; the % refers to the signal ratio)
Procedure, shortened: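 DRD2-HEK293; 0.1 mM Ro20-1724; cpd 10 min RT; NKH477 200 nM + quinpirole 12 nM, 30 min RT; HTRF cAMP (cAMP-d2/anti-cAMP cryptate), 665/620 nm ratio after 1 h.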

[11] = p53 small molecule agonists, cell-based qHTS assay with rat liver microsomes (AID 1963578)
Procedure, shortened: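 Agonist mode in p53RE-bla reporter cells, with compounds co-incubated 16 h at 37 C alongside 0.5 mg/mL rat liver microsomes and 0.5 mg/mL NADPH (final), followed by a 2 h LiveBLAzer detection step.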

[12] = p53 small molecule agonists, cell-based qHTS assay: qHTS cell viability counter screen (AID 1963581); note: nearly all actives have a fitted effect of over 45% in size
Procedure, shortened: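 qHTS counter screen: 16 h compound exposure at 37 C of p53RE-bla HCT-116 cells (4,000 per well, seeded 5 h prior), cell viability by ATP luminescence.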

[13] = p53 small molecule agonists, cell-based qHTS assay (AID 1963582; active = well fitted activation curve with a large enough effect in the signal ratio in the repeat runs, not every such curve was filed as active; the % refers to the signal ratio)
Procedure, shortened: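 Measured: fluorescence from cleaved LiveBLAzer substrate. System: p53RE-bla cells, 16 h compound treatment at 37 C, 2 h substrate step at room temperature.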

[14] = molecular target: 5-hydroxytryptamine receptor 2A (Homo sapiens) (UniProt P28223); test: 5-hydroxytryptamine receptor 2A (HTR2A) small molecule antagonists, cell-based qHTS assay (AID 1963586); note: nearly all actives have a fitted effect of over 45% in size
5-hydroxytryptamine receptor 2A (Homo sapiens), sequence (P28223 whole entry, looked up): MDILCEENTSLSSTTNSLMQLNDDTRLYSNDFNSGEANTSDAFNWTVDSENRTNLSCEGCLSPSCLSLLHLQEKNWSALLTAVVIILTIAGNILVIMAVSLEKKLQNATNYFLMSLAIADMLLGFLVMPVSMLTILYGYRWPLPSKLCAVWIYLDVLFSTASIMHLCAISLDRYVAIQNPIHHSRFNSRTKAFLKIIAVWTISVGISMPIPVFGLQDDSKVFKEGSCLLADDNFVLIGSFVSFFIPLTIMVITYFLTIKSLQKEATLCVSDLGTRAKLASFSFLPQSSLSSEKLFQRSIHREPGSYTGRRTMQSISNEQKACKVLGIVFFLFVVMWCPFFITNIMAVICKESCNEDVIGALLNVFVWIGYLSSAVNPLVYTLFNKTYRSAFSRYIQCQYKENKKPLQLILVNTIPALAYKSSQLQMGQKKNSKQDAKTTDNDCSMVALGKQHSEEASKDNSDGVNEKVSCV
Procedure, shortened: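 CHO cells stably expressing human HTR2A were plated for 18 h at 37 C, then loaded with calcium dye for 1 h. Compounds were preincubated 5 min at room temperature before DOI (4 nM solution) was added. Kinetic fluorescence was read for 3 min.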

[15] = molecular target: 5-hydroxytryptamine receptor 2A (Homo sapiens) (UniProt P28223); test: 5-hydroxytryptamine receptor 2A (HTR2A) small molecule agonists, cell-based qHTS assay (AID 1963587); note: nearly all actives have a fitted effect of over 30% in size
Procedure, shortened: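 Kinetic calcium-flux fluorescence (2 min, 1 sec intervals) after compound addition in agonist mode. HTR2A-CHO cells were cultured 18 h, then dye-loaded 1 h at 37 C.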

[16] = molecular target: Muscarinic acetylcholine receptor M1 (Homo sapiens) (UniProt P11229); test: Cholinergic receptor muscarinic 1 (CHRM1) small molecule antagonists, cell-based qHTS assay (AID 1963588); note: nearly all actives have a fitted effect of over 40% in size; note: potency is the fitted concentration of half-maximal effect
Muscarinic acetylcholine receptor M1 (Homo sapiens), sequence (P11229 whole entry, looked up): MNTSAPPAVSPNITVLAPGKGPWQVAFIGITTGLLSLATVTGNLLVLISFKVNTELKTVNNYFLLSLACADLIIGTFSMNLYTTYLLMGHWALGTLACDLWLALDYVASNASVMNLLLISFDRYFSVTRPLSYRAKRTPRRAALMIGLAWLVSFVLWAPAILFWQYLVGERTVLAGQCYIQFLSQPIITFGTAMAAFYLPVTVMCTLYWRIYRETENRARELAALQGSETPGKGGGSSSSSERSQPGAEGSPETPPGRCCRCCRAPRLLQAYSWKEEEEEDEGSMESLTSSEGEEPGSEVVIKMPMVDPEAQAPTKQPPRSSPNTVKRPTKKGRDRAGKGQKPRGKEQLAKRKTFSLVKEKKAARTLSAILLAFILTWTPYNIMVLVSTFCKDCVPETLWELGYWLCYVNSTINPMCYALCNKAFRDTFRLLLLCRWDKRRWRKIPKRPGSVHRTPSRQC
Procedure, shortened: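 Compounds were tested at 15 concentrations in three independent runs. Dye-loaded CHRM1-CHO cells were exposed 5 min at room temperature before stimulation by acetylcholine added at 50nM. Intracellular calcium was read kinetically on FDSS for 3 min.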

[17] = molecular target: Muscarinic acetylcholine receptor M1 (Homo sapiens) (UniProt P11229); test: Cholinergic receptor muscarinic 1 (CHRM1) small molecule agonists, cell-based qHTS assay (AID 1963589); note: nearly all actives have a fitted effect of over 35% in size
Procedure, shortened: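 Kinetic fluorescence (1 s intervals) of calcium-sensitive dye in human M1 CHO cells after compound addition; cells pre-incubated 18 h at 37 C/5% CO2 and dye-loaded 1 h.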

[18] = cAMP Responsive Elements (CRE) small molecule agonists, cell-based qHTS assay (AID 1963590)
Procedure, shortened: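 Test agents in DMSO were incubated 3 h at 37 C/5% CO2 with CRE-bla HEK 293T cells seeded 18 h earlier; LiveBLAzer B/G FRET substrate was added and read after 2 h at room temperature.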

[19] = molecular target: Beta-2 adrenergic receptor (Homo sapiens) (UniProt P07550); test: Adrenergic beta2 receptor (ADRB2) small molecule agonists, cell-based qHTS assay (AID 1963593);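 note: CHO cells stably overexpressing human ADRB2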
Procedure, shortened: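 CHO cells stably over-expressing ADRB2 were plated overnight at 37C, then dosed with compounds plus a stimulation mix containing 100uM IBMX and 25uM Ro-20-1724 for 0.5hr at room temperature. cAMP was measured by HTRF competition, 1hr.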

[20] = G protein-coupled receptor (GPCR) small molecule agonists, calcium flux assay: HEK293 wild type cell line counter screen (AID 1920065)
Procedure, shortened: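 Following 18 h incubation at 37 C/5% CO2, plates got calcium dye for 1 h; compounds, ATP or DMSO were then pinned in and fluorescence followed kinetically (480/540 nm).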

Measured: Potency

CC1=C(/C=C/C(C)=C/C=C/C(C)=C\C(=O)O)C(C)(C)CCC1
active: [2] 68.8 µM
inactive: [1] | [3] | [4] | [5] | [6] | [7] | [8] | [9] | [10]

O=[N+]([O-])c1ccc(CO)cc1
not listed: [5] | [8] | [9] | [20]
inactive: all other assays above

CC(=O)CC(c1ccc([N+](=O)[O-])cc1)c1c(O)c2ccccc2oc1=O (centres undefined)
not listed: [8]
inactive: all other assays above

CN(C)CCOCCN(C)CCO
not listed: [9] | [11] | [12] | [19] | [20]
inactive: all other assays above

CCC(C)(CCC(C)C)C(=O)[O][Sn]([CH3])([CH3])[O]C(=O)C(C)(CC)CCC(C)C (centres undefined)
active: [2] 30.6 µM
not listed: [4] | [19] | [20]
inactive: all other assays above

CC(C)CCCC(C)(C)O
not listed: [4] | [6] | [8] | [13] | [19] | [20]
inactive: all other assays above

CC(C)=CCC1C(=O)N(c2ccccc2)N(c2ccccc2)C1=O
active: [2] 29.8 µM
not listed: [5] | [6] | [8] | [10] | [11] | [13] | [18] | [20]
inactive: all other assays above

CN1C[C@H](C(=O)N[C@]2(C)O[C@@]3(O)[C@@H]4CCCN4C(=O)[C@H](Cc4ccccc4)N3C2=O)C[C@@H]2c3cccc4[nH]cc(c34)C[C@H]21
inactive: [1] | [2] | [3] | [4] | [11] | [6] | [12] | [13]
active: [9] 0.022 µM

O=C(O)COCC(=O)O
not listed: [11] | [19] | [20]
inactive: all other assays above

CC1=C2[C@@H]([C@H](C)CC[C@H]2/C=C(\C)C(=O)O)[C@H](O)C1
active: [16] 0.0026 µM
not listed: [4] | [8] | [18] | [19] | [20]
inactive: all other assays above

C=C[Si](C)(C)O[Si](C)(C)C=C
not listed: [7] | [19]
inactive: all other assays above

CCCCCO
not listed: [19]
inactive: all other assays above

COc1cc(C)ccc1O
not listed: [4] | [5] | [7] | [19] | [20]
inactive: all other assays above

CC(C)(C)NSc1nc2ccccc2s1
active: [2] 24.8 µM
not listed: [12] | [13] | [19]
inactive: all other assays above

CCc1cc(Cc2cc(CC)cc(C(C)(C)C)c2O)c(O)c(C(C)(C)C)c1
active: [1] 13.7 µM
not listed: [8] | [9] | [12] | [16] | [18] | [19]
inactive: all other assays above

CC1=C(C)C(=O)C(CCCCC#CCCCC#CCO)=C(C)C1=O
active: [2] 29.8 µM
not listed: [9] | [13] | [17] | [18] | [19]
inactive: all other assays above

CC(=O)c1ccc(C(C)=O)cc1
not listed: [10] | [16] | [19]
inactive: all other assays above
